# Source: PubChem
# NOD2 RIPK2 PPI – NOD2-RIPK2 protein interaction inhibition; O43353; actives 0.38% (n = 360,000); inhibition, % at 4.98 µM; CHO BLA complementation NOD2-RIPK2, CCF4 ratio; in the data active = inhibition above about 21%;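 also: 0% = vehicle only and 100% = reference blocker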
# ABHD5-PLIN5 inh – inhibitors of human ABHD5-perilipin-5 interaction; inhibition, % at 4 µM; Split G. princeps luciferase complementation, luminescence, 4 h; actives 0.78% (n = 360,000);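 active = inhibition above the mean inhibition across every tested compound plus 3 SD, cut at about 22% in these data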;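 also: 0% = DMSO only wells and the 100% control is not disclosed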
# PRMT1 FP inh – blocks human protein arginine methyltransferase 1; inhibition, % at 2.79 µM; recombinant PRMT1, activity-based probe fluorescence polarization; actives 1.3% (n = 370,000);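 active = inhibition above about 21% made by adding two undisclosed values, limit read from the data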
# TLR4-MyD88 BLA – blocks binding of human TLR4 to MyD88 | actives 0.18% (n = 200,000) | HeLa CL3-4 TLR4/MyD88 BLA complementation, FRET ratio | inhibition, % at 8.4 µM | O00206+Q99836; in the data active = inhibition above about 25%;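 also: 0% = vehicle and 100% = reference inhibitor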
# TLR9-MyD88 inh – inhibitors of human TLR9-MyD88 binding; Q9NR96+Q99836; CHO BLA complementation TLR9-MyD88, CCF4 FRET ratio; inhibition, % at 4.98 µM; actives 0.21% (n = 340,000);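 active = inhibition above the mean over all tested compounds plus 3 SD, cut at about 21% in these data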;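 also: 0% = DMSO only wells and 100% = clavulanate BLA inhibitor control wells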
# Target sequence (Q99836 whole entry, looked up): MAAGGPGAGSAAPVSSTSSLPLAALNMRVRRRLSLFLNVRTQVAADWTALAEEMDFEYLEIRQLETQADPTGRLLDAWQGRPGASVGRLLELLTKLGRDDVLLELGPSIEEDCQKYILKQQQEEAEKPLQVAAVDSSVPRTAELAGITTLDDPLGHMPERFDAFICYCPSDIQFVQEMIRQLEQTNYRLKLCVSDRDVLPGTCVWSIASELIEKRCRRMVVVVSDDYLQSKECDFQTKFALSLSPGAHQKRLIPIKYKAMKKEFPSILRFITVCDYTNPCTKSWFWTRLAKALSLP
# Target sequence (Q9NR96 whole entry, looked up): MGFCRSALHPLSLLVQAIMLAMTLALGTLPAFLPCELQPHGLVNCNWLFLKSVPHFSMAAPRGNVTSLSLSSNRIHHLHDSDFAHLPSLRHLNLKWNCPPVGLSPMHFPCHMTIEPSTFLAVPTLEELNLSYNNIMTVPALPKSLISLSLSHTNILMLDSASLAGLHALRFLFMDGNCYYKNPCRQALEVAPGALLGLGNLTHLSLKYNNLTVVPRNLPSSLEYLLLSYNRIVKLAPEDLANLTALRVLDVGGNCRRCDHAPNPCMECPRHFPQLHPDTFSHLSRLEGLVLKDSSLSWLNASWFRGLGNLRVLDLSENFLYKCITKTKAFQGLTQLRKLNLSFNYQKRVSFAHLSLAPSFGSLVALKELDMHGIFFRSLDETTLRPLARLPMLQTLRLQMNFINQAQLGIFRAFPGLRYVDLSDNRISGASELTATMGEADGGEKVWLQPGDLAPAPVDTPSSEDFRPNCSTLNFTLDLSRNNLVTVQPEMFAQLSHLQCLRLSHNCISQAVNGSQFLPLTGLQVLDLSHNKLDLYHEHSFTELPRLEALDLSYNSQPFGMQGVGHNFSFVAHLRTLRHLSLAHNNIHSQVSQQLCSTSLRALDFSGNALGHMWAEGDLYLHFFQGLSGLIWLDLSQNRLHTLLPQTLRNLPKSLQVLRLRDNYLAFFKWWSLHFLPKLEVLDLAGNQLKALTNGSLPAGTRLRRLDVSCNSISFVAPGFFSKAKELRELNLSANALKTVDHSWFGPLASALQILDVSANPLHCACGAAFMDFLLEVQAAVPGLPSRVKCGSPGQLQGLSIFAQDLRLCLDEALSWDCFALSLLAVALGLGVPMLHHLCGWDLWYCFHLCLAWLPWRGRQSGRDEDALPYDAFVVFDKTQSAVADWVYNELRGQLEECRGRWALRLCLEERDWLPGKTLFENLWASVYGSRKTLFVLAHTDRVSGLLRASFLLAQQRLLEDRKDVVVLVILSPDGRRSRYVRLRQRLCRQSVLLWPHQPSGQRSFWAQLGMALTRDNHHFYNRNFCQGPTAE
# rCAG RNA binder – r(CAG) repeat RNA binding. inhibition, % at 3 µM. TO-PRO-1 dye displacement fluorescence. AID 651821. actives 1.3% (n = 370,000);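 active = inhibition above the plate cutoff, the mean of all test compounds on that plate plus 3 SD, cut at about 35% in these data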;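 also: 0% = DMSO alone and 100% = 100 µM mitoxantrone as full dye displacement; higher means more dye released from RNA so lower well fluorescence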
# PRMT1 confirm – confirmation of human PRMT1 inhibitors | shares compounds with PRMT1 FP inh | recombinant His-PRMT1, activity-based probe fluorescence polarization | inhibition, % at 2.79 µM | actives 42% (n = 3,300) | AID 687036;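 active = mean inhibition across replicates above the hit cutoff derived for the earlier primary screen, cut at about 22% in these data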
# * marks the source's active call; other numbers are inactive results; x = no result shown. Shown are actives, neighbours in structure and some others; about 3.3% of the full set was active somewhere.
SMILES,NOD2 RIPK2 PPI,ABHD5-PLIN5 inh,PRMT1 FP inh,TLR4-MyD88 BLA,TLR9-MyD88 inh,rCAG RNA binder,PRMT1 confirm
O=[N+]([O-])c1cccc(C=Nc2cccc3ccccc23)c1O,0.3,-11.7,4.0,x,0.1,11.2,x
Cc1cccc(-n2c3nc(=O)[nH]c(=O)c-3cc3cc([N+](=O)[O-])ccc32)c1,7.6,10.0,1.9,12.6,9.1,3.7,x
CCN1CC=C2C(C#N)=C(N)C(C#N)(C#N)[C@H](c3cccc(OC)c3OC)[C@H]2C1,2.7,0.5,36.8*,-21.5,7.5,-32.8,10.2
COc1ccc(NC(=O)CSc2nc3ccsc3c(=O)n2Cc2ccccn2)c(OC)c1,2.6,-3.5,29.4*,-10.0,2.3,-4.0,0.6
O=C(CC(Nc1ccc(F)cc1)C(=O)OCC(=O)c1cccs1)c1ccccc1 (stereo not given),-4.2,7.8,29.4*,6.8,0.5,2.6,11.6
COc1ccc2cc(C(c3nnnn3C(C)(C)C)N3CCc4ccccc4C3)c(=O)[nH]c2c1 (stereo not given),x,x,x,-2.7,x,x,x
S=c1[nH]c(-c2ccccc2)cn1/N=C/c1cccs1,-9.8,-6.7,45.3*,x,3.4,5.4,22.1*
Cc1cccc2sc(N(CCCN(C)C)C(=O)c3ccc4ncsc4c3)nc12,3.1,11.8,29.1*,x,-0.5,-1.3,10.7
CC(CCc1ccco1)NC(=O)CCc1nnc2ccc(NCc3ccc(Cl)cc3)nn12 (stereo not given),6.1,17.9,0.6,x,2.5,-4.1,x
COc1cccc(-c2csc(NNC(=O)c3cccs3)n2)c1,-11.8,-2.0,29.4*,x,x,18.7,4.8
CCOC(=O)c1c(C)nsc1NCc1ccccc1,-5.9,-1.4,27.5*,x,3.0,-4.3,2.4
S=c1nccc(-c2ccc(Cl)cc2)[nH]1,-3.4,-4.9,26.3*,x,x,1.0,26.8*
CC(C)C1NC2(C(=O)c3ccccc3C2=O)C2C(=O)N(c3ccc(F)cc3)C(=O)C12 (stereo not given),-4.7,-6.5,33.0*,-1.3,-5.2,-8.7,44.3*
CCOC(=O)C1=C(CSc2nc(CC)c(C)cc2C#N)OC(N)=C(C#N)C1c1ccccc1 (stereo not given),0.4,-11.1,27.8*,-6.4,-2.9,6.0,3.8
Cn1cc(CCC(=O)NCc2ccc(Cl)cc2)c2ccccc21,5.0,-7.6,-0.3,x,8.5,-2.8,x
N#CC1=C(N)SC(N)=C(C#N)C1C1C=CCCC1 (stereo not given),-1.2,-11.6,35.5*,-6.7,2.0,-0.5,1.9
Cc1cccc(NC(=S)NCC23C=CC(O2)C2C(=O)N(c4ccc(Cl)cc4)C(=O)C23)c1 (stereo not given),6.8,17.2,77.8*,-11.8,-1.6,8.2,31.0*
Cc1ccccc1OCC(=O)Nc1ccc(S(=O)(=O)Nc2onc(C)c2C)cc1,-7.5,9.7,0.6,x,-3.2,31.4,x
NCCS,2.0,-44.6,41.9*,-14.4,-6.9,1.7,31.6*
Cc1ccc(NC(=O)CSC2=NCCN2)cc1,-10.3,-2.5,31.6*,-5.9,-8.9,-0.8,12.4
COc1cccc2sc(Nc3nc(-c4cc5ccccc5oc4=O)cs3)nc12,2.5,6.4,-1.6,-5.9,-5.2,20.2,x
CCc1cc(C(=O)NCC(C)(C)N2CCOCC2)sc1C,2.1,11.0,-0.9,x,-11.7,-4.3,x
CC(C)n1c(=O)[nH][nH]c1=S,2.5,-12.9,69.6*,x,x,-2.0,90.7*
Cc1cc(C)c2c(=O)n(CC(=O)Nc3cccc(Cl)c3C)sc2n1,17.6,48.2*,97.0*,x,7.7,0.5,92.1*
Cc1ccccc1NC(=O)c1sc2nc3c(c(-c4ccco4)c2c1N)CCC3,7.6,-5.3,44.0*,14.5,14.7,21.4,9.1
COc1ccc(CN2C(=O)Cc3c2nc(N)c2c(N)nc(N4CCOCC4)c(C#N)c32)cc1,-9.9,12.8,25.1*,x,-2.0,27.3,13.1
COc1cccc(C2CC(c3ccc(Cl)cc3Cl)Nc3nc(N)nn32)c1 (stereo not given),12.8,21.2,0.2,3.6,2.0,-7.5,x
O=C(Cc1nnc(NC(=O)c2ccccc2)s1)N/N=C\c1ccc(O)c(O)c1,5.6,1.2,4.9,x,-8.7,17.7,x
